The record followed here is PubChem BioAssay.

Each structure is given as a SMILES string.

Test in all cases: inhibition of PEG-3 promoter-driven reporter – cell-based, HeLa, luciferase, CREF/GAPDH counter-screen panel, dose response (AID 624167)
The target in test [1] is PEG-3 (UniProt Q6IN02). The conditions noted are these: CREF/GAPDH counter-screens; HeLa PEG-Prom luciferase reporter, overnight, run 1, dose range 1, at 100 µM (top of the series) unless noted. A general note: A counterscreen serves to expose hits that act by an unwanted route or on another target.
Test [2] deals with PEG-3 (UniProt Q6IN02). The following applies: CREF/GAPDH counter-screens; HeLa PEG-Prom luciferase reporter, overnight, run 2, dose range 1, at 100 µM (top of the series) unless noted.
Test [3] has as its system Rat fibroblasts (CREF). The conditions noted are these: CREF/GAPDH counter-screens; run 1, dose range 1, at 100 µM (top of the series).
Test [4] deals with Rat fibroblasts (CREF). The following applies: CREF/GAPDH counter-screens; run 2, dose range 1, at 100 µM (top of the series).

Usually inhibition stands for the change of the read-out against control, counted positive when it falls.

Sequence of PEG-3 (Q6IN02 whole entry, looked up): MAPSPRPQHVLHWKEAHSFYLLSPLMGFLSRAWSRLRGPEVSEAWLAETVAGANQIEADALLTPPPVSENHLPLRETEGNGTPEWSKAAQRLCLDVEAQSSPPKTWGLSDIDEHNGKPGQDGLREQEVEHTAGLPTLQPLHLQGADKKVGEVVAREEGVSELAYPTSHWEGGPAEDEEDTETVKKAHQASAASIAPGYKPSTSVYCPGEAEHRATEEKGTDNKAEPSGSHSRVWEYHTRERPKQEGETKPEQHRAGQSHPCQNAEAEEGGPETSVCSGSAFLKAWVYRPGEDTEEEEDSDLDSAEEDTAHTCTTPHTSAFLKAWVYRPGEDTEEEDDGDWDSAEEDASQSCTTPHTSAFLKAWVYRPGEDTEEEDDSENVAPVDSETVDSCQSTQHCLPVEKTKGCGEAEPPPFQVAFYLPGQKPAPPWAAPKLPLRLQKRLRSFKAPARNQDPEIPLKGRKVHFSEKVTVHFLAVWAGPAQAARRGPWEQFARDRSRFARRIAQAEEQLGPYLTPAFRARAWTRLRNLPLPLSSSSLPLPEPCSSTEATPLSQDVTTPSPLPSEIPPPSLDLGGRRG

On to `COc1cc(-c2cc(C(=O)N(C)Cc3ccccc3)c3ccccc3n2)cc(OC)c1OC`, for which the inhibition in the test with PEG-3 [1] was determined as 79.4%; with PEG-3 [2] it was 94.8%.

In the case of `CC(=O)OCCNc1cc(SCc2ccco2)c2nonc2c1[N+](=O)[O-]`, the inhibition in the test with PEG-3 [1] worked out at 100%; with PEG-3 [2] it was 98.1%.

As to `CCn1cc(C(=O)NCCC(C)C)c(=O)c2cc(F)c(N3CCN(C(=O)c4ccco4)CC3)cc21`, the inhibition in the test with PEG-3 [1] is 32.2%; in the test with PEG-3 [2], 101% [run 2, dose range 1, at 50 µM].

In the case of `O=c1cc2oc3cc(O)c(O)cc3c(-c3ccccc3[N+](=O)[O-])c-2cc1O`, the figures for the inhibition with PEG-3 [1] and with PEG-3 [2] were 93.5% and 99.6%, respectively.

For `N#C/C(=C\c1cccc([N+](=O)[O-])c1)C(=O)NCc1ccc(Cl)cc1`, the inhibition turned out to be 99.3% in the test with PEG-3 [1] and 101% with PEG-3 [2].

In the case of `COc1ccc2c(c1)C=C([C@@H]1C[C@H]3CN(c4ccccc4)C(=O)[C@]34CCCN14)CO2`, the inhibition in the test with PEG-3 [1] was found to be 65.2%; with PEG-3 [2], 74%.

In the case of `COc1ccccc1NC(=O)Nc1nc(C(N)CCc2ccccc2)cs1` (stereo not given), the inhibition in the test with PEG-3 [1] turned out to be 95.9%; with PEG-3 [2], 102%.

With `Oc1c(Cl)cc(Cl)c2cccnc12`, the inhibition turned out to be 80.8% in the test with PEG-3 [1] and 80.6% with PEG-3 [2].

For `Oc1ccc(C23CCCC2C2(CCCC2)c2ccc(O)cc2O3)c(O)c1` (stereo not given), the inhibition turned out to be 99.4% with PEG-3 [1] and 95.5% in the test with PEG-3 [2].

Turning to `CN(C)CCCNc1ncnc2oc(-c3ccccc3)c(-c3ccccc3)c12`, the inhibition is 102% with PEG-3 [1] and 101% with PEG-3 [2].

On to `COc1ccc(CC(N)c2csc(Nc3cccc(OC)n3)n2)cc1` (stereo not given), for which the results for the inhibition in the test with PEG-3 [1] and with PEG-3 [2] were 98.9% and 100%, respectively.

For the molecule `CCn1c2ccccc2c2cc(NC(=O)C(C)OC(=O)c3ccc(NC(=O)CC#N)cc3)ccc21` (stereo not given), the inhibition came to 97.5% with PEG-3 [1] and 83.1% with PEG-3 [2].

On to `CC1(C)CC(NC(=O)c2sc3cc(Cl)ccc3c2Cl)CC(C)(C)N1`, for which the inhibition in the test with PEG-3 [1] stood at 99.4%; with PEG-3 [2], 101%.

As to `COc1ccc(CCNC(=O)C(=O)NCC2CCCN2S(=O)(=O)c2ccccc2)cc1OC` (stereo not given), the inhibition was determined as 97.2% in the test with PEG-3 [1] and 81.7% with PEG-3 [2].

As for `N#Cc1cc2c(nc1SC1CC(=O)N(c3ccccc3)C1=O)CCC2` (stereo not given), the inhibition with PEG-3 [1] came to 33.5%; in the test with PEG-3 [2], 25.6%.

As for `O=C1CCC2S/C(=C/Nc3ccc(C(F)(F)F)cc3)C(=O)N12` (stereo not given), the inhibition with PEG-3 [1] turned out to be 87.1%; with PEG-3 [2], 85.3%.

In the case of `O=C(CCCN1C(=O)/C(=C/c2ccccc2Cl)SC1=S)NNC(=O)c1ccccc1Cl`, the values for the inhibition in the test with PEG-3 [1] and with PEG-3 [2] were 100% and 101%, respectively.

As for `COc1ccc(C[C@H]2CN3C(=NC[C@@H]3Cc3ccc(O)cc3)N2C[C@H](C)NC(=O)c2ccc(C)c(Br)c2)cc1`, the inhibition with PEG-3 [1] and with PEG-3 [2] was 102% in each case.

Take `Cc1cc(C)cc(NC(=O)Cn2c(=O)oc3cc(S(=O)(=O)N4CCC(C)CC4)ccc32)c1`: the inhibition with PEG-3 [1] was 19.2%; in the test with PEG-3 [2], 47.7%.

For the molecule `O=C1N[C@@H](c2ccccc2)COC(=O)[C@@H](Cc2ccc(F)cc2)CC/C=C/C[C@H]1CC(=O)N(CCO)Cc1ccccc1`, the inhibition with PEG-3 [1] turned out to be 95.6%; with PEG-3 [2] it was 97.4%.

Take `CCCCCCCCNCCS(=O)(=O)NCc1ccc(OC)cc1`: the inhibition with PEG-3 [1] was found to be 98.9%; with PEG-3 [2] it was 95.7%.

Turning to `CCC(=O)NC(c1cccs1)c1cc([N+](=O)[O-])c2cccnc2c1O` (stereo not given), the results for the inhibition with PEG-3 [1] and with PEG-3 [2] were 100% and 101%, respectively.

On to `COc1cc(OC)c2cc(C(=O)N/N=C/c3ccccc3O)[nH]c2c1`, for which the inhibition is 95.8% with PEG-3 [1], 95.1% in the test with PEG-3 [2], 67.5% in the test with Rat fibroblasts (CREF) [3] and 65.2% in the test on Rat fibroblasts (CREF) [4].

Regarding `CC1CCCN(c2ncnc3c2cnn3-c2ccc(Cl)cc2)C1` (stereo not given), the inhibition in the test with PEG-3 [1] came out at 98.9%; with PEG-3 [2], 98%; with Rat fibroblasts (CREF) [3] it was 94%; in the test on Rat fibroblasts (CREF) [4] it was 96.6%.

For `CN(C)c1ccc(/C=C(\C#N)c2ccccn2)cc1`, the inhibition was found to be 81.8% with PEG-3 [1], 84.6% with PEG-3 [2], 98.2% in the test with Rat fibroblasts (CREF) [3] and 99% with Rat fibroblasts (CREF) [4].

With `CCOc1cccc2sc(N(CCCN(C)C)C(=O)c3ccc(S(=O)(=O)N(CC)Cc4ccccc4)cc3)nc12`, the inhibition came out at 102% in the test with PEG-3 [1] and 101% with PEG-3 [2].

As to `O=C(Nc1cc(S(=O)(=O)N2CCOCC2)ccc1Cl)c1cc([N+](=O)[O-])ccc1Cl`, the inhibition with PEG-3 [1] is 98.9%; with PEG-3 [2] it was 98.9%; in the test on Rat fibroblasts (CREF) [3] it was 85.8%; in the test on Rat fibroblasts (CREF) [4], 98.1%.

As to `CCCC(=O)NC(c1ccc(Cl)cc1)c1ccc2cccnc2c1O` (stereo not given), the inhibition with PEG-3 [1] came out at 99.9%; with PEG-3 [2], 98.7%; in the test with Rat fibroblasts (CREF) [3], 12.3%; with Rat fibroblasts (CREF) [4], 28.1%.

`CN[C@H]1C[C@H]2c3[nH]c4ccc(-c5cccc(C)c5)cc4c3CCN2C[C@H]1[C@H](C)O`: the inhibition with PEG-3 [1] worked out at 99%; with PEG-3 [2], 100%.

For the molecule `CN=c1scc(-c2cccs2)n1/N=C/c1ccccc1O`, the inhibition with PEG-3 [1] came to 93.6%; with PEG-3 [2], 102%; with Rat fibroblasts (CREF) [3], 98.2%; in the test on Rat fibroblasts (CREF) [4], 97.1%.

In the case of `COc1ccc(CNCCC(c2ccccc2)c2ccc(OC(C)C)cc2)cc1OC` (stereo not given), the figures for the inhibition with PEG-3 [1] and with PEG-3 [2] were 101% and 102%, respectively.

In the case of `Cc1ccc2sc(N(CCCN(C)C)C(=O)c3ccc(S(=O)(=O)N(C)C4CCCCC4)cc3)nc2c1C`, the inhibition with PEG-3 [1] and in the test with PEG-3 [2] was 102% each time.

As for `O=C(CCN1C(=O)/C(=C/c2ccc(F)cc2)SC1=S)N[C@@H](CO)Cc1ccccc1`, the inhibition stood at 36.9% in the test with PEG-3 [1] and 72% in the test with PEG-3 [2].

In the case of `CCCCC(=O)NC(c1ccccc1Cl)c1ccc2cccnc2c1O` (stereo not given), the inhibition is 70.2% in the test with PEG-3 [1] and 87.3% with PEG-3 [2].

For the molecule `O=C1OCCC1Sc1nnc(-c2ccc(Cl)cc2Cl)o1` (stereo not given), the figures for the inhibition with PEG-3 [1] and in the test with PEG-3 [2] were 92.6% and 94.1%, respectively.

With `O=C(Nc1ccccc1)c1nc[nH]c1C(=O)NCCCCNC(=O)c1[nH]cnc1C(=O)Nc1ccccc1`, the inhibition was 22.3% in the test with PEG-3 [1] and 59.3% with PEG-3 [2].

Consider `O=C(Nc1nc2cc3c(cc2s1)OCCO3)c1ccco1`, for which the inhibition in the test with PEG-3 [1] was 97.8%; with PEG-3 [2], 95.5%; in the test with Rat fibroblasts (CREF) [3], 92.9%; in the test on Rat fibroblasts (CREF) [4], 95.1%.

As to `O=C(CN1CCN(Cc2ccccc2Cl)CC1)N=Nc1c(O)[nH]c2ccccc12`, the inhibition with PEG-3 [1] worked out at 94.2%; in the test with PEG-3 [2], 90.4%.
